Laboratory results: PubChem BioAssay (NCATS)
Inconclusive results are not listed. Where a call stands in place of a potency, no number is given. Active and inactive are the calls of the source. Unless noted, calls come from the whole dose curve; as a rule, active = well fitted curve in the direction sought with a large enough effect; inconclusive = small, poorly fitted or top-dose-only effect, or another doubt; inactive = no such curve, though single readings can be large; an effect the other way counts as inactive or inconclusive.

Assays:
[1] = target: Muscarinic acetylcholine receptor M1 (Rattus norvegicus) (UniProt P08482); assay: qHTS Assay for Antagonists of Acetylcholine Muscarinic M1 Receptor: Measurement of IP-One Response (AID 944); note: nearly all actives have a fitted effect of over 75% in size
Muscarinic acetylcholine receptor M1 (Rattus norvegicus), sequence (P08482 whole entry, looked up): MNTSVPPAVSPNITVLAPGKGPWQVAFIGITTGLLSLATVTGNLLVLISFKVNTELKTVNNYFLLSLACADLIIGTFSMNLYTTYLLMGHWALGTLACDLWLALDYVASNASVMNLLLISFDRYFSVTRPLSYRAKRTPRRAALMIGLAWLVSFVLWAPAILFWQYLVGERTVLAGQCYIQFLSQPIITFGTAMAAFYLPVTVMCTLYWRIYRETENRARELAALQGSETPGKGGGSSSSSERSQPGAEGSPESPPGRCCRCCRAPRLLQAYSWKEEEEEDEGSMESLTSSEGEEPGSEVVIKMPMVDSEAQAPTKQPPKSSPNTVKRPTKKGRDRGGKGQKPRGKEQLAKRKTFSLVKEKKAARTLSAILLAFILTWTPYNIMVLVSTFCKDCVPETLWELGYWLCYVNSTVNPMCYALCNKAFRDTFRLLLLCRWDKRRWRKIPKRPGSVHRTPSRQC
Outline: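 CHO cells expressing rat M1 receptor, recovered overnight, were pre-incubated 10 min with compound, then stimulated 30 min with carbachol at EC80 (200 nM) in LiCl-containing buffer, pH 7.4. IP1 accumulation was read by HTRF (620/665 nm).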

[2] = target: Pyruvate kinase (Leishmania mexicana) (UniProt Q27686); assay: qHTS Validation Assay for Inhibitors of Leishmania Mexicana Pyruvate Kinase (AID 945)
Pyruvate kinase (Leishmania mexicana), sequence (Q27686 2-499 E452W): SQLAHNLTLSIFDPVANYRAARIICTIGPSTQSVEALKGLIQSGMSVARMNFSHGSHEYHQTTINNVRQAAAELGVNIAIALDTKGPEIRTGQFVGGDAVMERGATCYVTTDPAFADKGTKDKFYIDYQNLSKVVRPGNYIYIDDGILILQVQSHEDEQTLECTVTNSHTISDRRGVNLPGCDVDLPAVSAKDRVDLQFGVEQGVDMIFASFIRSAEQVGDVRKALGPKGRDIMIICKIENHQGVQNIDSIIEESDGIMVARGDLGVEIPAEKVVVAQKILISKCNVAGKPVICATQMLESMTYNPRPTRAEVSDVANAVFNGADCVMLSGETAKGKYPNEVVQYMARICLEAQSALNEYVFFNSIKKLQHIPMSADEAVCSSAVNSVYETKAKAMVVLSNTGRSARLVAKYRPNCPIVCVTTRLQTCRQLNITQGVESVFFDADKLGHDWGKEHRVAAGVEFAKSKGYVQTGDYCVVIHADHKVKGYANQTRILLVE
Outline: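 LmPYK E451W 0.2 nM; 0.5 mM PEP, 0.1 mM ADP, 7 mM MgCl2, 50 mM KCl, imidazole pH 7.2, 0.01% Tween 20, 0.05% BSA; 1 h RT; PKLight luminescence; DMSO-normalized.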

[3] = target: Alpha-galactosidase A (Homo sapiens) (UniProt P06280); assay: Counterscreen for Glucocerebrosidase Inhibitors: qHTS Assay for Human alpha-Galactosidase at pH 4.5 (AID 992)
Alpha-galactosidase A (Homo sapiens), sequence (P06280 whole entry, looked up): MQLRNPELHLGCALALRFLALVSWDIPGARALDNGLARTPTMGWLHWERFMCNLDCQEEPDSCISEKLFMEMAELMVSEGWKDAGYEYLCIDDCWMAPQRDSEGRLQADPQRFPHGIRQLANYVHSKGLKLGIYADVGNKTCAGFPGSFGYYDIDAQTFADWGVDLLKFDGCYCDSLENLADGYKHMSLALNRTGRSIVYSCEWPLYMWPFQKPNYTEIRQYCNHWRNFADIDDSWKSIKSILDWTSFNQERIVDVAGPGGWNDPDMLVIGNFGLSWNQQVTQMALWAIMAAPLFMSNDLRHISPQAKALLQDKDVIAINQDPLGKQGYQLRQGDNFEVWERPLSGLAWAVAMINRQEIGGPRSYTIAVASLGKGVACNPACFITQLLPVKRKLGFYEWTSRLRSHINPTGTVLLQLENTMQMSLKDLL
Outline: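 Enzyme at 2 nM final was combined with compound (0.7 nM to 77 uM) and 80 uM 4-methylumbelliferyl alpha-D-galactopyranoside in 50 mM citric acid, 0.005% Tween-20, pH 4.5. After 20 min at room temperature, fluorescence was read (Ex 365/Em 440 nm); AC50 came from Hill fits.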

[4] = target: Rap guanine nucleotide exchange factor 3 (Homo sapiens) (UniProt O95398); assay: Confirmatory qHTS for antagonist of cAMP-regulated guanine nucleotide exchange factor 3 (EPAC1) (AID 1645880); note: nearly all actives have a fitted effect of over 55% in size
Rap guanine nucleotide exchange factor 3 (Homo sapiens), sequence (O95398 whole entry, looked up): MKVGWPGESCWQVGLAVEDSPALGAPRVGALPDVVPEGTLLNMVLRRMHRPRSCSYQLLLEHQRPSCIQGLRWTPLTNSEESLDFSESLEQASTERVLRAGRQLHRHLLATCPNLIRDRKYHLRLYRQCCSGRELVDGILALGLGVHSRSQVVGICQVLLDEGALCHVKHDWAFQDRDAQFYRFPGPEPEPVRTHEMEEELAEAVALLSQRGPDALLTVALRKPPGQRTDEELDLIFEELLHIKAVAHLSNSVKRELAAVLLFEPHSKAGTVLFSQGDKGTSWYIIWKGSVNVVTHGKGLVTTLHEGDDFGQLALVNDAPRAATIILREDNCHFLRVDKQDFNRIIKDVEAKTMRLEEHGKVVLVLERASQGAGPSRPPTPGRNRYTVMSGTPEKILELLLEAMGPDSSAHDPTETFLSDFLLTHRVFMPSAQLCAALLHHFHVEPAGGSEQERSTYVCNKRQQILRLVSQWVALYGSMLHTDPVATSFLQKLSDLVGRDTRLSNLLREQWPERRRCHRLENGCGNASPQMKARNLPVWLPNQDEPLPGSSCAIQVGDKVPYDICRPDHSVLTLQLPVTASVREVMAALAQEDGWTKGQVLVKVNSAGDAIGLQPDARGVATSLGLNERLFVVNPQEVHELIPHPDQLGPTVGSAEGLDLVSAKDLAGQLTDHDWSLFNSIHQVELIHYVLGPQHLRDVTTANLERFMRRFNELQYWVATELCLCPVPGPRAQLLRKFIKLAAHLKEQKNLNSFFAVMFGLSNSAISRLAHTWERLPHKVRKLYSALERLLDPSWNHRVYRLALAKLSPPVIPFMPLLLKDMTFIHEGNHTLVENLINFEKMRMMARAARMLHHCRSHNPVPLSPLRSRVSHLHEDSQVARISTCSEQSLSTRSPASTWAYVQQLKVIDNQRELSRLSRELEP
Outline: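 Nucleotide exchange uses 100 nM EPAC1, 250 nM RAP1B-BODIPY-GDP and 50 uM GDP, with compounds in a concentration-titration series. After 5 min at room temperature, fluorescence (480 nm ex/540 nm em) is read every 5 min for 30 min. Data are normalized to control ATA and DMSO.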

[5] = target: Rap guanine nucleotide exchange factor 4 (Homo sapiens) (UniProt Q8WZA2); assay: Confirmatory qHTS for agonist of cAMP-regulated guanine nucleotide exchange factor 4 (EPAC2) (AID 1645884);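 note: nucleotide exchange releases bodipy-GDP from Rap1 and this lowers its fluorescence; nearly all actives have a fitted effect of over 65% in size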
Rap guanine nucleotide exchange factor 4 (Homo sapiens), sequence (Q8WZA2 whole entry, looked up): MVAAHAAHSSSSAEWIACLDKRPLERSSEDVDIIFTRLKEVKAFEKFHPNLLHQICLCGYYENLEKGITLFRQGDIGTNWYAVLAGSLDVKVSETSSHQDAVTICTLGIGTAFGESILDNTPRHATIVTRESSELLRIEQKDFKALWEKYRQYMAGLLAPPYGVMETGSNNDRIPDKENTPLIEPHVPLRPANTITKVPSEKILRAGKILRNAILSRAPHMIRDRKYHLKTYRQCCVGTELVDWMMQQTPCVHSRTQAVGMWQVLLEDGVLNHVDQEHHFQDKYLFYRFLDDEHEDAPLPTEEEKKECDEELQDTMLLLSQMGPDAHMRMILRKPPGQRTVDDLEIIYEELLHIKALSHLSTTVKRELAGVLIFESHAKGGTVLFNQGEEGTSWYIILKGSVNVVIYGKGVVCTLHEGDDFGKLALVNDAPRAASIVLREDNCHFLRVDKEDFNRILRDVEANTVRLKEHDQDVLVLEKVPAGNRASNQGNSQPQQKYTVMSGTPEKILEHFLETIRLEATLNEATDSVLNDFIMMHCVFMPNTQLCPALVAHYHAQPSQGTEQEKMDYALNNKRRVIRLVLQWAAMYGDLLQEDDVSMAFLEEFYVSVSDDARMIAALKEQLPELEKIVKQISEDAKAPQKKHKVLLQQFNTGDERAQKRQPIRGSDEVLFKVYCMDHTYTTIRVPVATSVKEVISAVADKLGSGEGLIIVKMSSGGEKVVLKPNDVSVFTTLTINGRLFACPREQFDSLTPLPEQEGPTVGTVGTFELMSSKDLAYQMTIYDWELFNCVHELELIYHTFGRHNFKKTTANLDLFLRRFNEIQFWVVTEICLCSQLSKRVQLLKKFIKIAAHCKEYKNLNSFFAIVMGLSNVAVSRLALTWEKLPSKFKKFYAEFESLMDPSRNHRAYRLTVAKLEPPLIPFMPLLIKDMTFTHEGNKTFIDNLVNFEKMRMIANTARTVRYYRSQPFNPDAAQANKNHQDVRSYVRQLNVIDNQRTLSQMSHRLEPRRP

[6] = target: Rap guanine nucleotide exchange factor 4 (Homo sapiens) (UniProt Q8WZA2); assay: Confirmatory qHTS for antagonist of cAMP-regulated guanine nucleotide exchange factor 4 (EPAC2) (AID 1645885); note: nearly all actives have a fitted effect of over 25% in size; note: potency is the fitted concentration of half-maximal effect
[7] = Confirmation and Secondary Assay for Modulators of Hemoglobin Beta Chain Splicing at IVS2 654 locus (AID 910);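 note: per-well total GFP intensity by laser scanning cytometry after 2-day treatment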
Outline: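 HeLa cells stably carrying EGFP interrupted by mutant beta-globin IVS2-654 intron (CMV-driven) were treated with compound for 2 days at 37C; corrected splicing was scored as total peak GFP intensity per well (488 nm excitation, 500-520 nm emission).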

[8] = qHTS Assay for Identification of Small Molecule Agonists for Thrombopoietin (TPO) Signaling Pathway (AID 917)
Outline: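 Murine Ba/F3 cells stably expressing human TPO receptor and a Glycoprotein IIb promoter–luciferase reporter were IL-3-starved overnight, then treated with compounds plus TPO (26 pM final, its EC50) for 24 hrs at 37 C; luminescence was read.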

[9] = Confirmation and Secondary Assay for Modulators of Hemoglobin Beta Chain Splicing at IVS2 705 locus (AID 930);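 note: HeLa cells stably expressing the EGFP-705 splicing reporter; series mostly up to about 46 µM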
Outline: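 HeLa cells stably carrying EGFP interrupted by mutant beta-globin IVS2-705 intron (CMV-driven) were seeded at 500 cells/well, treated next day with compound for 2 days at 37C; corrected splicing restores EGFP, read as total peak GFP intensity per well.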

[10] = target: Phospholipid hydroperoxide glutathione peroxidase GPX4 (Homo sapiens) (UniProt P36969); assay: Primary qHTS Assay for Inhibitors of Recombinant Selenoprotein Glutathione Peroxidase 4 (GPX4) (AID 1845192); conditions: outcome: dose series up to 50 µM unless noted; note: nearly all actives have a fitted effect of over 65% in size
Phospholipid hydroperoxide glutathione peroxidase GPX4 (Homo sapiens), sequence (P36969 whole entry, looked up): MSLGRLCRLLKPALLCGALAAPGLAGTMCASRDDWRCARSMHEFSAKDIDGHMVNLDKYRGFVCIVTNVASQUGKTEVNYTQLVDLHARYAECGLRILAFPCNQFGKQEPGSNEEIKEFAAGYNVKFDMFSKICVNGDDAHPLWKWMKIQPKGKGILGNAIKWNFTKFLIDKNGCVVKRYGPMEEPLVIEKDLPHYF
Outline: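 GR-coupled readout: 100 nM GR, 1 mM GSH, 0.5 mM NADPH; NADPH fluorescence (ex 340/em 450 nm) read at t=0 and after 15 min RT. GPX4 200 nM, preincubated 30 min with compound; substrate 0.5 mM CHP.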

[11] = target: Muscarinic acetylcholine receptor M1 (Rattus norvegicus) (UniProt P08482); assay: qHTS Assay for Antagonists of Acetylcholine Muscarinic M1 Receptor: Kinetic Measurement of Intracellular Calcium Response (AID 943); note: nearly all actives have a fitted effect of over 75% in size; note: potency is the fitted concentration of half-maximal effect
Outline: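 CHO cells stably expressing rat M1 were loaded with no-wash Fluo-4 dye for 1 h at 37C, pre-incubated 10 min with compound, then challenged with EC80 carbachol (100 nM final); kinetic calcium read 4 min, peak/basal ratio.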

[12] = target: Pyruvate kinase PKM (Homo sapiens) (UniProt P14618); assay: qHTS Assay for Activators of Human Muscle Pyruvate Kinase (AID 954; active = well fitted curve in the direction sought with a large enough effect, not every such curve was filed as active)
Pyruvate kinase PKM (Homo sapiens), sequence (P14618 whole entry, looked up): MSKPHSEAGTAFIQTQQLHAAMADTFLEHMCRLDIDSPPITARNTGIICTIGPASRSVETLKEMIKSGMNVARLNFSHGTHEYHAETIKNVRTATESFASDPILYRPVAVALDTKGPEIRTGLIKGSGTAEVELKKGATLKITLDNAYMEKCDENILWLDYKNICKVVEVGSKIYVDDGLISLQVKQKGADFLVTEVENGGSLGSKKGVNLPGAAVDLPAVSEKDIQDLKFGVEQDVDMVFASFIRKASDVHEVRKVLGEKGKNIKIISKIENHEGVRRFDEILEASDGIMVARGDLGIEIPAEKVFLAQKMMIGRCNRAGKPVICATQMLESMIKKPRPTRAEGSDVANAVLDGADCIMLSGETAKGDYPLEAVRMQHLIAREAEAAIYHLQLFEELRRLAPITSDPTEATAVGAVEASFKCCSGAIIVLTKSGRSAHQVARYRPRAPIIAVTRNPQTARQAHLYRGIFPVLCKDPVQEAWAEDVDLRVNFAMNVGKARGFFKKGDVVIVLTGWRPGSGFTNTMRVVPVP
Outline: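 Luminescence from a luciferase ATP-detection/stop reagent reported PKM2 activity. Reactions contained 0.1 nM purified human enzyme, 0.5 mM PEP, 0.1 mM ADP and 7 mM MgCl2 at pH 7.2, run 1 h at RT.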

[13] = target: Glutathione peroxidase 1 (Homo sapiens) (UniProt P07203); assay: Primary qHTS Assay for Inhibitors of Recombinant Selenoprotein Glutathione Peroxidase 1 (GPX1) (AID 1845191); note: nearly all actives have a fitted effect of over 65% in size
Glutathione peroxidase 1 (Homo sapiens), sequence (P07203 whole entry, looked up): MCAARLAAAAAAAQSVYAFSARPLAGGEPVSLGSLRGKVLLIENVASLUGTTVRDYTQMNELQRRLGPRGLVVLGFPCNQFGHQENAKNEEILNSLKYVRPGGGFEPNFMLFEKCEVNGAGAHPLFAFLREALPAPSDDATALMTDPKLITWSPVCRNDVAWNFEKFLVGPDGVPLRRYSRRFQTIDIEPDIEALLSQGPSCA
Outline: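 Recombinant GPX1 (10 nM final) was preincubated with compound for 30 min at room temperature, then reacted with 1 mM GSH, 0.5 mM CHP, 0.5 mM NADPH and 100 nM glutathione reductase; NADPH fluorescence (340/450 nm) was read at 0 and 15 min.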

[14] = qHTS Assay for Identification of Small Molecule Antagonists for Thrombopoietin (TPO) Signaling Pathway (AID 918); conditions: TPO-dependent cell signaling reporter, antagonist mode; note: potency is the fitted concentration of half-maximal effect; nearly all actives have a fitted effect of over 60% in size
Outline: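 Murine Ba/F3 cells stably expressing human TPO receptor and a Glycoprotein IIb promoter–luciferase reporter were IL-3-starved overnight, treated with compounds plus TPO (26 pM final, its EC50) for 24 hrs at 37 C, then read by luminescence.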

[15] = qHTS Assay for Identification of Small Molecule Antagonists for NFkB Signaling Pathway (AID 895; active = well fitted inhibition curve with a large enough effect in the signal ratio, with a control signal flat, not every such curve was filed as active; the % refers to the signal ratio)
Outline: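 NFkB-bla ME-180 cervical carcinoma cells with beta-lactamase reporter under NFkB response element; compounds added, then TNF alpha at 10 pM final (EC50), 5 h at 37 C. LiveBLAzer substrate 2 h, room temperature; emission 460/530 nm at 405 nm excitation.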

For `CCOC(=O)[C@@]12C[C@@H]1/C(=N/O)c1ccccc1O2`, which Potency [1] is on record?
Its Potency is “inactive”.

What about the Potency [2] of the same compound?
Its Potency is “inactive”.

What about the outcome [3] of the same compound?
Its outcome is “inactive”.

What about the Potency [4] of the same compound?
Its Potency is “inactive”.

And the outcome [5]?
Its outcome is “inactive”.

What about the Potency [6] of the same compound?
Its Potency is “inactive”.

For `CCCCOc1cc(C[C@@H]2CNC(=O)N2)ccc1OC`, which outcome [7] is on record?
Its outcome is “inactive”.

What about the Potency [8] of the same compound?
The Potency was “inactive”.

What about the outcome [9] of the same compound?
Its outcome is “inactive”.

And the Potency [1]?
Its Potency is “inactive”.

And the outcome [3]?
Its outcome is “inactive”.

Which Potency [10] does the source give for `N[C@H](Cc1ccccc1)C(=O)O` here?
Its Potency is “inactive”.

What does the source list for `NCCNS(=O)(=O)c1cccc2cnccc12`?
Potency [11]: inactive; Potency [2]: inactive; outcome [12]: inactive

For `CC[C@H](C)N(C)C(=O)c1cc2ccccc2c(-c2ccccc2Cl)n1`, which Potency [4] is on record?
The Potency was “inactive”.

What about the outcome [5] of the same compound?
Its outcome is “inactive”.

With `N#CC(=C(/N)Sc1ccccc1N)/C(C#N)=C(/N)Sc1ccccc1N` as the compound, how does the Potency [11] read?
Its Potency is “inactive”.

And the outcome [12]?
The outcome was “inactive”.

And the outcome [3]?
The outcome was “inactive”.

With `c1ccc(-c2n[nH]c3c2oc2ccccc23)cc1` as the compound, how does the Potency [13] read?
Its Potency is “inactive”.

What does the source list for `CC(C)=CCC/C(C)=C/CC/C(C)=C/CO`?
outcome [7]: inactive; outcome [9]: inactive; outcome [5]: inactive; Potency [6]: 31.2 µM (active)

What does the source list for `N[C@H](Cc1ccc(Cl)cc1)C(=O)O`?
outcome [7]: inactive; outcome [9]: inactive; Potency [11]: inactive; Potency [2]: inactive; outcome [12]: inactive

Which results are given for `Cc1sc(N)c(C(=O)c2cccc(C(F)(F)F)c2)c1C`?
Potency [4]: inactive; outcome [5]: inactive

With `Cc1ccc(NC2=CC(=O)c3sc(C)nc3C2=O)cc1` as the compound, how does the Potency [13] read?
Its Potency is “inactive”.

Which outcome [5] does the source give for `CC(C)[C@H](CO)Nc1nc(Nc2cc(N)cc(Cl)c2)c2ncn(C(C)C)c2n1` here?
Its outcome is “inactive”.

With `C[N+](C)(C)CCC(=O)c1cccc2ccccc12` as the compound, how does the Potency [14] read?
The Potency was 2.51 µM (active).

And the Potency [11]?
The Potency was “inactive”.

What about the Potency [1] of the same compound?
The Potency was “inactive”.

And the Potency [2]?
The Potency was “inactive”.

What about the outcome [3] of the same compound?
The outcome was “inactive”.

With `Cc1cccc(/C=C\c2ccccc2)n1` as the compound, how does the outcome [12] read?
The outcome was “inactive”.

What about the outcome [3] of the same compound?
The outcome was “inactive”.

Which Potency [15] does the source give for `Cc1cccc([C@@H]2CN(C)CCc3c2cc(O)c(O)c3Cl)c1` here?
Its Potency is “inactive”.

What about the Potency [1] of the same compound?
The Potency was “inactive”.

And the Potency [2]?
Its Potency is “inactive”.

And the outcome [12]?
Its outcome is “inactive”.

And the outcome [3]?
Its outcome is “inactive”.

For `CC#CCOC(=O)c1c(C)nc2sc3c(c2c1N)CC[C@@H](O)C3`, which Potency [11] is on record?
The Potency was 5.01 µM (active).

And the Potency [2]?
The Potency was “inactive”.

What about the outcome [3] of the same compound?
Its outcome is “inactive”.

For `CCCCCCCCCCCCCCCC(=O)O[C@H](CC(=O)O)C[N+](C)(C)C`, which Potency [11] is on record?
Its Potency is 5.62 µM (active).
